Hit rate of the full screen: of about 52,000 compounds, about 4,300 (8.3%) were called active. Rule as the data show it: active = survival mostly below about 52% (no sharp cut-off); inactive = mostly above about 56%. The full list was thinned out, with actives kept by preference.

Experimental findings from PubChem BioAssay AID463173 (ICCB-Longwood Screening Facility, Harvard Medical School, 2010) are described below.

For the assay, the system named is DeltatarO mutant. Briefly: S. aureus survival, RN4220 and DeltatarO strains – OD600, teichoic acid synthesis inhibitors, primary screen (AID 463173). The following applies: S. aureus RN4220 wild type/DeltatarO growth, OD600, 18 h, active compounds read low, screened at 18.75 µg/mL (by protocol).
With `COc1ccc(CNC(=O)c2c(O)nc3cc(C)ccn3c2=O)cc1`, the survival is 78% (inactive). Consider `CCOC(=O)c1c(S(=O)(=O)NCC(=O)NCc2ccccc2Cl)c(C)n(C)c1C`, for which the survival is 97% (inactive). As for `CCOc1ccccc1NS(=O)(=O)c1c(C(=O)OC)sc2cccc(F)c12`, the figure is 20% (active); as for `Cc1cc(Cl)ccc1OCC(=O)N(Cc1ccc(N(C)C)cc1)C1CCS(=O)(=O)C1` (stereo not drawn), 39% (active).

For `Cc1ccc2c(CNCCc3ccccc3)c(C(=O)O)n(Cc3ccccc3C)c2c1`, the survival was 6% (active).

For `COc1ccc(CCNC(=O)c2csc3c2CCCCC3)c(OC)c1`, the survival is 66% (inactive). The value for `CC1CCCN(CCCNC(=O)Cn2ncc3c([nH]c4ccccc43)c2=O)C1` (stereo not drawn) was 94% (inactive). The value for `CCOc1ccccc1NC(=O)C1CCCN(S(=O)(=O)c2c(C)[nH]c(=O)[nH]c2=O)C1` (stereo not drawn) was 88% (inactive); that for `Cc1cc2c(cc3c(SCc4cccc(Cl)c4)nnc(C)n32)o1` was 56% (inactive). In the case of `O=C(c1cn(CC(=O)N2CCOCC2)c2ccccc12)C1CC1`, the survival was 90% (inactive). Regarding `Cc1ccc(NC(=O)c2nnn(Cc3cccc(C(F)(F)F)c3)c2N)c(C)c1`, the survival is 86% (inactive). As for `COc1ccccc1C(=O)N1CCC(c2noc(-c3ccc(S(=O)(=O)N4CCCC4)cc3)n2)CC1`, the figure is 98% (inactive).

With `Cc1cc(C)cc(S(=O)(=O)Nc2cccc(-c3ccc(N4CCOCC4)nn3)c2)c1`, the survival was 86% (inactive).

On to `O=C(CSc1ccccc1)Nc1ccc2c(c1)OCO2`, for which the survival was 100% (inactive). The value for `Cc1ccc(NC(=O)c2cnn(-c3ccc(C)c(C)c3)c2C2CCN(C(=O)OC(C)(C)C)CC2)c(C)c1` was 109% (inactive); that for `O=C(c1cccc(Cl)c1)n1nc(-c2cccnc2)nc1NCc1ccccc1` was 53% (inactive). The value for `COc1cc(OC)c(NC(=O)Nc2sc3nc4n(c(=O)c3c2C)CCC(C)CC4)cc1Cl` (stereo not drawn) was 85% (inactive).

With `Cc1ccc2c(CN3CCN(C(=O)c4ccc(Br)cc4)CC3)cc(=O)oc2c1`, the survival was 51% (inactive). The value for `Cc1ccc(NC(=O)Cn2ccn(-c3ccccc3)c(=O)c2=O)cc1` was 56% (active). Turning to `CCC(=O)N1CCc2cc(Br)cc(S(=O)(=O)NCCc3ccc(OC)c(OC)c3)c21`, the survival is 52% (inactive). The value for `CC(NC(=O)c1ccc(Cn2c(=O)c3cccn3c3cccnc32)cc1)c1ccccc1` (stereo not drawn) was 101% (inactive); that for `CC1CCCCN1C(=O)Cn1ncc2c3ccccc3n(Cc3ccccc3F)c2c1=O` (stereo not drawn) was 32% (active); that for `COc1ccc(NCc2cc3cc4c(cc3n(CC(=O)Nc3ccc(C)cc3)c2=O)OCO4)cc1` was 67% (inactive). The value for `COc1cccc(NS(=O)(=O)c2ccc3c(c2)[C@H]2C=CC[C@H]2[C@@H](c2ccccc2Cl)N3)c1` was 163% (inactive). As for `O=C(COc1ccccc1)Nc1ccc(S(=O)(=O)N(Cc2ccccc2)c2ccccc2)cc1`, the survival is 61% (inactive). As to `Cc1cc(C)c(NC(=O)CSc2nc3ccccc3nc2N2CCCCC2)c(C)c1`, the survival was 39% (active). As for `Clc1ccc(CCNc2nc3cc(Cl)c(Cl)cc3n3cnnc23)cc1`, the figure is 91% (inactive); as for `COC(=O)c1c(-c2cccs2)csc1NC(=O)COc1ccccc1`, 78% (inactive). As for `Cc1ccc(-c2cc(C(F)(F)F)c(C#N)c(SCC(=O)Nc3ccccc3)n2)cc1`, the survival is 53% (active). The value for `O=C1CC(c2nc(-c3ccccc3)no2)CN1c1ccc2c(c1)OCCO2` (stereo not drawn) was 93% (inactive); that for `Cc1cccc(-c2cc(NC(=O)COc3ccccc3F)n(-c3ccccc3)n2)c1` was 86% (inactive); that for `COc1ccc2cc(CNc3ccccc3)c(=O)n(CC(=O)Nc3ccc(C(C)=O)cc3)c2c1` was 68% (inactive). As for `O=C(c1ccc2c(c1)N(Cc1ccc(F)cc1)C(=O)c1ccccc1S2(=O)=O)N1CCCCCC1`, the figure is 71% (inactive); as for `Cc1cccc(N(C(=O)c2csnn2)C(C(=O)NC2CCCCC2)c2ccco2)c1` (stereo not drawn), 87% (inactive).

Turning to `COc1ccc(-c2cc(C(F)(F)F)nc(SCC(=O)N3CCCCC3)n2)cc1OC`, the survival was 71% (inactive). As for `CCCc1nnc(NC(=O)c2cc(=O)c3ccccc3o2)s1`, the survival is 63% (inactive). On to `O=C(CSc1nc2c(oc3ccccc32)c(=O)n1Cc1ccco1)Nc1cccc(Cl)c1`, for which the survival was 62% (inactive). For the compound `COc1ccc(C(=O)NCCn2cc(SCC(=O)Nc3cccc(C)c3)c3ccccc32)cc1`, the survival was 60% (inactive). As for `Cc1nc(N2CCCC2)c2c(C(=O)Nc3ccc(Br)cc3F)c(C)oc2n1`, the figure is 25% (active); as for `CCN(C(=O)c1c(C)oc2ncnc(N3CCCCC3)c12)c1cc(C)ccc1C`, 95% (inactive). As for `COc1cc2c(C(=O)N3CCN(c4cccc(C)c4)C(C)C3)cn(CC(C)C)c(=O)c2cc1OC` (stereo not drawn), the figure is 46% (active); as for `CC(C)CCNC(=O)CCCn1c(=O)c2cccn2c2ccccc21`, 68% (inactive); as for `COc1ccc(-c2nc(S(=O)(=O)c3ccccc3)c(N3CCCCC3)o2)cc1`, 74% (inactive). On to `Cc1oc(-c2ccccc2F)nc1CSCC(=O)NCCc1ccccc1`, for which the survival was 94% (inactive). For the compound `COc1cc(/C=C/c2nc(C#N)c(N3CCCCC3)o2)cc(OC)c1OC`, the survival is 89% (inactive).

`COc1ccccc1NC(=O)Cn1c(=O)n(-c2cccc(C(C)=O)c2)c(=O)c2c3c(sc21)CN(C(C)=O)CC3`: the survival is 89% (inactive). Consider `COc1cccc(CNC(=O)CCS(=O)(=O)c2cc3c4c(c2)CCN4C(=O)CC3)c1`, for which the survival is 68% (inactive). In the case of `Cc1ccc(NS(=O)(=O)c2ccc3c(c2)N(C)C(=O)CC(=O)N3C)cc1Cl`, the survival is 72% (inactive). Regarding `O=C(CSc1nnc(-c2ccccc2Br)n1-c1ccccc1)c1ccc(F)cc1`, the survival is 17% (active). As for `CC(=O)c1ccc(NC(=O)C2CCC(CNS(=O)(=O)c3ccc(Br)s3)CC2)cc1` (stereo not drawn), the survival was 69% (inactive). Take `CCC1CN(C(=O)N2CCC(C(=O)N3CCN(c4cccc(C)c4C)CC3)CC2)c2ccccc2O1` (stereo not drawn): the survival is 62% (inactive). Consider `COc1ccc(C(=O)Nc2ccc(N3CCN(c4ccccc4)CC3)c(C(=O)O)c2)cc1`, for which the survival was 94% (inactive). In the case of `CC1=C(C(=O)OC2CCCC2)C(c2c(Cl)cccc2Cl)CC(=O)N1` (stereo not drawn), the survival was 71% (inactive). As for `CC(=O)c1cc2c(cc1N/C(=N/S(=O)(=O)c1ccc(C)cc1)c1ccc(Cl)cc1)OCO2`, the figure is 37% (active); as for `Cc1ccc(C)c(N2CCN(C(=O)c3c(C)oc4nc(C)nc(N5CCOCC5)c34)CC2)c1`, 115% (inactive). For `Cc1ccc(-c2nnc(Nc3ccccc3O)c3ccccc23)cc1`, the survival was 49% (active). For the compound `COc1cccc(C2=C(C(C)=O)Sc3nnc(C4CCCCC4)n3N2C(C)=O)c1`, the survival was 81% (inactive). For `Cc1ccc(NC(=O)c2c(NC(=O)c3ccccc3Cl)sc3c2CCC3)cc1`, the survival is 160% (inactive). For `COc1ccc(-c2c3c(=O)n(C)c(=O)n(C)c3c3n2-c2ccccc2NC3c2ccco2)cc1` (stereo not drawn), the survival is 50% (inactive). The value for `Cc1cccc(Nc2nc3nonc3nc2Nc2cccc(C)c2C)c1C` was 66% (inactive); that for `Cc1cccc(Cn2c(=O)n3nc(-c4ccccc4)nc3c3ccccc32)c1` was -16% (active); that for `COc1ccccc1C(=O)Nc1nc(-c2ccccc2)ns1` was 45% (active).

With `O=C(Nc1cccc(C(=O)OCc2cc(=O)n3nc(C4CC4)sc3n2)c1)c1ccccc1`, the survival was 6% (active).
